# Bioassay records (PubChem BioAssay)
# Most compounds without a hit are left out; they make up all but 3.6% or so of the library.
# mHTT CaM bind – mutant huntingtin-calmodulin interaction inhibitors – biochemical, AlphaScreen, primary screen; AlphaScreen His-mHTT/GST-CaM binding, luminescence; inhibition, % at 15 µM; 190,000 tested, 3.6% active; AID 1671202, 2021;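 note: 0% = both proteins with DMSO and 100% = one protein alone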
# Pf apPOL block – Pf-apPOL inhibitors, biochemical, fluorescence; Plasmodium falciparum apicoplast DNA polymerase (apPOL); 210,000 tested, 0.25% active; Recombinant Pf-apPOL, molecular beacon fluorescence, 1.5 h; inhibition, % at 10 µM
# Active calls of the source: *; / = not tested or not shown. Cut-off read from the data, not from the text of the source: active = inhibition above about 50%; inactive = the rest.
SMILES,mHTT CaM bind,Pf apPOL block
CCCn1cc(C(=O)NC(C)c2ccc(OC)cc2)c2cccnc21 (stereo not given),10,-4
CC12CN3CC(C)(CN(C1)C3c1ccccn1)C2O (stereo not given),100*,-15
Cc1nc(C(=O)Nc2ccc3c(c2)OCCO3)c(C)n1C1CCN(C)CC1,14,3
Cc1ccc(-c2nc3ccccc3c(=O)n2-c2cccnc2)cc1,2,-8
Cc1c(C#N)c(N)n(CCCn2ccnc2)c1C,99*,/
COc1ccccc1N1CCN(Cc2ccc(O)cc2)CC1,-3,-3
CC(C)(CO)Nc1ccc([N+](=O)[O-])c2cccnc12,13,-6
CCOc1ccc(/C=C/[N+](=O)[O-])cc1,19,-1
Cc1cc(C)n(C(=O)CN2C(=O)CN=C(c3ccccc3)c3cc(Br)ccc32)n1,64*,-11
CCCN1CCN(c2cnn3cnnc3c2)CC1,-7,1
O=C(CN1C(=O)CN=C(c2ccccc2)c2cc(Cl)ccc21)Nc1cccc(C(F)(F)F)c1,82*,-14
CN1CCc2[nH]c(=S)c(C#N)cc2C1,23,/
CC(=O)N1CC(=O)Nc2ccc(Br)cc2C1c1ccccc1Cl (stereo not given),16,-3
Cc1[nH]c2ccccc2c1CCN,100*,1
Cc1cc([N+](=O)[O-])nn1CC(=O)Nc1ccc(Cl)cc1C(=O)c1ccccc1,3,1
CC(=O)N1N=C2C3CCN(CC3)C2C1c1ccc(Cl)cc1Cl (stereo not given),-3,-10
NCC1(c2ccc3c(c2)OCCO3)CCOCC1,-8,106*
O=C1CNC(c2ccccc2Cl)c2cc(Br)ccc2N1 (stereo not given),61*,-1
Cc1cccc(NC(c2ccc(N(C)C)cc2)c2ccc3ccc(C)nc3c2O)n1 (stereo not given),100*,-4
COc1ccc(Cl)cc1NC(=O)C1c2cc(OC)c(OC)cc2C(=O)N2CCCCC12 (stereo not given),79*,-4
CC1N=C(c2ccccc2)c2ccccc2N(CC(=O)Nc2ccc(N(C)C)cc2)C1=O (stereo not given),35,-24
Cc1ccc(N2CCN(Cc3c(F)cccc3Cl)CC2)cc1,20,-4
COc1cc2c(cc1OC)-c1c(OC)c(OC)c([N+](=O)[O-])c3c1C(C2)N(C)CC3 (stereo not given),57*,/
CN1CCN(C(=O)COc2ccc(-c3cnc4ccccc4n3)cc2)CC1,-4,-1
COc1ccc2[nH]c(C)c(CCNCc3ccccn3)c2c1,50,1
SMILES,mHTT CaM bind,Pf apPOL block
O=[N+]([O-])c1cc2nonc2c2n[nH]nc12,10,/
O=[N+]([O-])c1cc(C(F)(F)F)cc([N+](=O)[O-])c1N1CCNCC1,5,-3
O=C1NC(=S)NC(=O)C1=Cc1c(Cl)cccc1Cl,/,32
Cc1cc(C(N)=O)c(C)n1Cc1ccc(F)cc1,2,-9
Cc1ccc(C2=NCC(=O)Nc3ccc(Br)cc32)cc1,97*,-69
CN1CCc2[nH]c(=S)c(C#N)c(-c3cccs3)c2C1,52*,/
O=C1CN=C(c2ccccc2Br)c2cc(Cl)ccc2N1,18,-9
O=[N+]([O-])c1c(Br)c([N+](=O)[O-])c2n[nH]nc2c1Br,88*,-4
S=C(SSC(=S)N1CCCCC1)N1CCCCC1,51*,/
COc1ccccc1CCNCc1cc(OC)c2c(c1)OCO2,89*,-7
COc1ccccc1CCNCc1ccc2c(c1)OCO2,1,-10
COc1ccc(OC)c(NP(=O)(Oc2ccccc2)Oc2ccccc2)c1,74*,0
COc1ccc2c(c1)C1(CCN(C(=O)CC(C)C)C1)C(=O)N2C (stereo not given),3,-1
O=[N+]([O-])c1ccc(N2CCNCC2)c2cccnc12,0,0
S=C(S)N1CCCCC1,/,1
O=C(O)C1Nc2c(F)cccc2C2C(Cl)C(Sc3ccccc3[N+](=O)[O-])CC12 (stereo not given),68*,1
CCCC12CN3CC(CCC)(CN(C1)C3c1cccnc1)C2=O (stereo not given),-6,-8
CC1=Nc2ccccc2C1=Cc1c(O)[nH]c(=O)[nH]c1=O,54*,-50
COc1cc(=O)oc(C=CC=CC=CC(C)=CC2(C)OC(C)C(C)(O)C2O)c1C (stereo not given),/,-9
O=C1CC(=O)N(c2cccc(Cl)c2Cl)C(=O)N1,3,-7
COc1ccc(N2CCN(Cc3ccc(Cl)cc3)CC2)cc1,34,-6
COc1ccc(CNC(=O)c2nc(C)n(C3CCN(C)CC3)c2C)c(OC)c1,0,-7
COc1cc(CN2CCN(c3ccc(Cl)cc3)CC2)cc(I)c1O,42,0
Cc1ccc(Cl)cc1-n1c(C)cc(C=C2C(=O)NC(=O)NC2=O)c1C,50,15
Cc1c(C(=O)N2CCC3(CC2)OCCO3)oc2ccc(S(=O)(=O)N(C)C3CCCCC3)cc12,-1,-2
SMILES,mHTT CaM bind,Pf apPOL block
CCCCCC(=O)NC(Oc1ccccc1)C(Cl)(Cl)Cl (stereo not given),81*,-4
CC(=O)OCC1=C(C(=O)O)N2C(=O)C(N)C2SC1 (stereo not given),-1,/
CN(C)c1ccc([N+](=O)[O-])c2cccnc12,14,/
CC12CCC3C(CCC4CCCCC43C)C1CC(=Cc1ccccc1)C2=O (stereo not given),-2,-1
O=C(CN1CCN(c2ccc(F)cc2)CC1)Nc1ccc(Cl)cc1C(=O)c1ccccc1,72*,-1
CC12CCC3C(CCC4CC(=O)C(=Cc5ccc(Br)cc5)CC43C)C1CCC2O (stereo not given),24,-14
O=C(O)COc1c(Cl)cc(C=C2C(=O)NC(=O)NC2=O)cc1Cl,3,-1
O=C(Cc1ccccc1F)N1CCCN(Cc2noc(-c3ccccc3)n2)CC1,2,-4
O=[N+]([O-])c1ccc(N2CCOCC2)c2nonc12,/,-84
C#CCOc1c(I)cc(/C=C/[N+](=O)[O-])cc1OC,14,0
CN1CC2CCC1CC(=NO)C2 (stereo not given),/,-10
O=C(CN1C(=O)CN=C(c2ccccc2)c2ccccc21)Nc1cccc(Cl)c1,27,-1
O=C(CN1CCOCC1)Nc1ccc(Br)cc1C(=O)c1ccccc1,3,-4
O=S(=O)(F)c1ccc(-c2nnc(-c3ccccc3)o2)cc1,9,3
O=S(=O)(F)c1ccc(C2=CC(c3ccccc3)n3ncnc3N2)cc1 (stereo not given),100*,-5
COc1cc(CNC(=O)c2nc(C)n(C3CCN(C)CC3)c2C)cc(OC)c1,12,-22
CCN(C(=O)CN1C(=O)C(C)N=C(c2ccccc2)c2ccccc21)c1cccc(C)c1 (stereo not given),26,-1
Cc1ccc2cccc(OC(=O)N(C)c3ccccc3)c2n1,-7,2
CCOC(=O)C1=C(N)Oc2c(oc(CO)cc2=O)C12C(=O)N(CC(N)=O)c1ccccc12 (stereo not given),-4,5
CCN(CC)C(=O)c1ccc(NC(=O)c2ncn[nH]2)cc1,21,1
Cc1ccccc1-n1c(/C=C2\C(=O)Nc3ccc(Br)cc32)nc2ccccc2c1=O,44,5
Cc1ccc(NC(=O)CN2C(=O)C(C)N=C(c3ccccc3)c3ccccc32)cc1Cl (stereo not given),52*,-21
Cn1cc(C(=O)Nc2cccc(OC(F)(F)F)c2)c2cccnc21,41,1
